Bioassay records: PubChem, National Center for Advancing Translational Sciences (NCATS)
Rows were chosen to be rich in hits. Some 6.5% of all compounds tested hit in one or more screens of this group.
Marburg entry inh: qHTS for inhibitors of binding or entry into cells for Marburg Virus; AID 540276, 2011; 300,000 tested, 1.8% active; Potency, µM (top dose mostly 37.8 µM), inactives show at the highest dose activity change, negative = inhibition, actives largely listed as inhibitors; Marburg virus pseudotyped entry inhibition, cell reporter; calls by dose curve; tested in HEK293 cells; note: potency is the fitted concentration of half-maximal effect
LASV entry inh: qHTS for Inhibitors of binding or entry into cells for Lassa Virus; AID 540256, 2011; Lassa virus pseudotype entry inhibition, cell reporter; Potency, µM (top dose mostly 37.9 µM), inactives show top-dose activity change, negative = inhibition, most hits filed as inhibitors; 300,000 tested, 1.2% active; calls by dose curve; tested in HEK293 cells; note: potency is the fitted concentration of half-maximal effect; nearly all actives have a fitted effect of over 50% in size
HCMV inh: qHTS Assay for inhibitors of the human cytomegalovirus (HCMV). HFF cells, HCMV-luciferase reporter, 72 h; stronger effect = lower value. activity change, negative = inhibition, % at 57.5 µM. 410,000 tested, 4.5% active. AID 1259415, 2018; in the data active = activity change below about -60%; inconclusive = no clear call, values can overlap the other calls; inactive = above about -39%
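Luciferase read-out from HCMV-luciferase-infected HFFs (MOI 1 PFU/cell) 72 h post infection at 37C; compounds added after 16 h cell attachment; activity normalized between buffer-only basal and Salinomycin (10uM) inhibitor controls.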
VACV Venus inh: qHTS for Stage-Specific Inhibitors of Vaccinia Orthopoxvirus: Venus Reporter Primary qHTS; AID 720580, 2013; 330,000 tested, 0.46% active; Potency, µM (top dose mostly 36.5 µM), for inactives: at the top dose activity change, negative = inhibition, actives largely listed as inhibitors; Vaccinia virus Venus reporter expression, fluorescence; calls by dose curve; tested in A549 cells; note: potency is the fitted concentration of half-maximal effect; nearly all actives have a fitted effect of over 30% in size
FMDV antiviral: High Throughput Screening for Foot and Mouth Disease Virus Antivirals; FMDV antiviral cell-based qHTS; Potency, µM (titrated, usually from 57.9 µM), inactives show top-dose activity change, negative = inhibition, actives largely listed as inhibitors; 410,000 tested, 1.2% active; calls by dose curve; tested in HEK293T cells; note: read-out not given here; potency is the fitted concentration of half-maximal effect; nearly all actives have a fitted effect of over 45% in size
VACV mCherry inh: qHTS for Stage-Specific Inhibitors of Vaccinia Orthopoxvirus: mCherry Reporter Primary qHTS; Potency, µM (titrated, usually from 36.5 µM), without a hit: at the top dose activity change, negative = inhibition, most hits filed as inhibitors; 310,000 tested, 0.63% active; Vaccinia virus mCherry reporter infection, fluorescence; calls by dose curve; tested in A549 cells; note: potency is the fitted concentration of half-maximal effect; nearly all actives have a fitted effect of over 35% in size
The depositor's hits bear a star; i = inactive; ? = inconclusive; nt = no result shown; ! = not confirmed by another sample; [ ] = another dose, or the depositor's remark. % is set by controls: 0 for no effect and ±100 for the full control effect.

SMILES | Marburg entry inh | LASV entry inh | HCMV inh | VACV Venus inh | FMDV antiviral | VACV mCherry inh
Cc1onc(-c2ccccc2Cl)c1C(=O)N(C)C1CCCCC1 | nt | nt | -66* | -25% | -8% | ?
O=C(NCc1ccccn1)c1cc(-c2ccc(-c3ccccc3)cc2)nc2ccccc12 | 0% | nt | -94* | nt | 17% | nt
COC(=O)C(O)(c1ccccc1)C(Nc1ccc(OC)cc1)c1ccc(Cl)cc1 (centres undefined) | nt | nt | -3 | nt | nt | nt
Cc1ccc(C(=O)NC(=C(Cl)Cl)S(=O)(=O)c2ccc(Cl)cc2)cc1 | nt | nt | -11 | nt | ? | nt
CCn1c(C)nc2cc(NC(=O)Nc3cccc(C(C)=O)c3)ccc21 | nt | nt | -67* | nt | 28% | nt
COc1ccnc(N2CCN(c3cccc(C(F)(F)F)c3)CC2)c1C#N | -10% | ? | 6 | -9% | nt | -17%
O=C1[C@H]2[C@H]3[C@H](O)[C@H](O)C/C(=N\OCc4ccccc4)[C@H]3CC[C@H]2C(=O)N1Cc1ccc2c(c1)OCO2 | -38%[14.2 µM] | nt | nt | nt | nt | nt
OC(CC#CCN1CCCC1)(c1ccccc1)c1ccccc1 | 10µM* | -28% | 14 | -15% | -10% | -14%
CCc1ccc(N/C(SCc2ccccc2C)=C(/C#N)C(=O)NCc2ccco2)cc1 | ? | 8.2µM* | -20 | nt | -10% | nt
CCCCCCCCCC[Si](C)(C)CCC(=O)NC(Cc1ccc(C)cc1)c1ccccc1 (centres undefined) | 7.9µM*! | -28% | nt | nt | nt | nt
Cc1ccc(CCNc2ncnc3onc(C)c23)cc1 | nt | -18%[46.1 µM] | ? | -13% | ? | -25%
O=C1N[C@@H](Cc2ccccc2)COC(=O)[C@@H](Cc2ccc(F)cc2)C/C=C\C[C@@H]1CC(=O)N(CCO)Cc1ccccc1 | nt | nt | -96* | 13µM* | ? | ?
COC(=O)CN1C(=O)COc2ccc(S(=O)(=O)NCc3ccc(Cl)cc3)cc21 | nt | nt | ? | nt | 12% | nt
CCOC(=O)c1cnc(Nc2nc3ccccc3o2)nc1CSc1nnc(C)s1 | ? | ? | 53 | nt | 16% | nt
O=C(O)COc1ccccc1C(Nc1ccccn1)c1cc(Cl)c2cccnc2c1O (centres undefined) | 14% | -4% | -26 | -8% | -18% | i
Cc1cc(C)c(S(=O)(=O)N[C@H]2CC[C@@]34CCCN3C(=O)CCC[C@H]4[C@H]2C)c(C)c1 | nt | nt | 19 | nt | nt | nt
COc1ccc(S(=O)(=O)/N=C2/NC(=O)/C(=C/c3ccco3)S2)cc1 | 9% | 12% | 14 | -11% | 46% | i
COc1cccc(C(=O)O)c1OS(=O)(=O)c1ccc(C)cc1 | nt | nt | 9 | -5% | -16% | i
O=C(CCN1C(=O)/C(=C/c2ccccc2Cl)SC1=S)NCCc1ccc(O)cc1 | nt | nt | -101* | nt | -5% | nt
Cc1ccnc(NC(=O)c2cccc(S(=O)(=O)N3CCN(c4ccccc4)CC3)c2)c1 | ? | 5µM* | 25 | -8% | ? | ?
COc1ccccc1CNC(=O)CN(c1ccccc1OC)S(C)(=O)=O | nt | -4%[46.1 µM] | -17 | -13% | -9% | -14%
O=C(Cc1coc2cc3c(cc12)CCC3)OCC(=O)N1CCCC1=O | ? | ? | 21 | -11% | 14µM* | i
O=C1N/C(=N\N=C\c2cccnc2)SC1Cc1ccc(SC(F)F)cc1 (centres undefined) | ? | ? | -85* | nt | 0% | nt
NC(N)=N[C@@H](CCC(=O)O)C(=O)O | 8% | 4% | nt | nt | nt | nt
CCC(CO)Nc1ccn2nc(-c3cccs3)cc2n1 (centres undefined) | nt | nt | 84 | -7% | 28% | -9%
SMILES | Marburg entry inh | LASV entry inh | HCMV inh | VACV Venus inh | FMDV antiviral | VACV mCherry inh
CCSc1ncc(Cl)c(C(=O)N(Cc2ccccc2)c2ccc(OC)cc2)n1 | ? | -4%[46.1 µM] | -75* | -16% | ? | -12%
O=C(NCc1cc(F)cc(F)c1)[C@H]1[C@H](CO)[C@H]2Cn3c(cccc3=O)[C@@H]1N2C(=O)c1ccccn1 | nt | nt | -10 | nt | nt | nt
COc1ccc(C[C@H]2CN3C(=NC[C@@H]3C(C)C)N2C[C@H](C)NC(=O)c2ccc(C)c(Br)c2)cc1 | nt | nt | -37 | ? | -15% | ?
O=C(NC(=S)Nc1ccccc1Br)C1CC1 | nt | nt | 38 | nt | 11% | nt
O=[N+]([O-])c1ccc(-[n+]2ccc3ccccc3c2)c([N+](=O)[O-])c1 | nt | nt | 13 | ? | 28µM* | 10µM*
CCOC(=S)SCC(=O)Nc1nc(-c2ccccc2)cs1 | ? | ? | -73* | -28% | -15% | -19%
C=CCCC(=O)N1C[C@H]2CON(C)[C@H]2C[C@H]1c1ccccc1Br | nt | nt | 2 | -5% | -22% | i
CN(C)S(=O)(=O)c1cccc(NC(=O)c2ccc(Sc3nncn3C)c([N+](=O)[O-])c2)c1 | nt | nt | -38 | nt | -5% | nt
CSc1ccccc1NC(=O)CN(C)CC(=O)NCc1ccccc1 | -15% | -16% | -84* | 9% | -6% | i
COc1ccc(N(CC(=O)NC2CC3CCC2C3)S(=O)(=O)c2ccccc2)cc1OC (centres undefined) | ? | 8.9µM* | 4 | -21% | -12% | i
NS(=O)(=O)c1ccc(CCNCc2cc(Cl)ccc2OCc2ccccc2)cc1 | ? | -21%[46.1 µM] | -67* | -19% | ? | -27%
COC(=O)C1=C(C(=O)OC)[C@@H]2N(Cc3ccccc3)c3ccccc3[C@@]23C[C@@H](C(=O)OC)N(C(=O)Nc2ccccc2F)C3=N1 | -13%[14.2 µM] | nt | nt | nt | nt | nt
CCN(c1ccccc1)c1nc(=O)c2cccnc2s1 | nt | nt | -39 | nt | 23% | nt
COc1cc(C2C3=C(Nc4ncnn42)c2ccccc2CC3)cc(OC)c1OC (centres undefined) | 0.73µM*! | ? | -89* | nt | 8% | nt
COc1ccc(C(=O)OCC(=O)NC(=O)NC2CCCC2)c(O)c1 | 1% | -8% | 55 | -15% | -9% | -14%
CC(C)CCNC(=O)C(c1ccc(O)cc1)N(C(=O)C1COc2ccccc2O1)c1cccc(O)c1 (centres undefined) | ? | ? | -63* | -14% | 1% | i
CC(C)c1oc(=O)cc2c1[C@@H](O)[C@H]1OC(=O)[C@@]3(C)C[C@@H](O)[C@@H](O)[C@@]2(C)C13 (some centres undefined) | 3.3µM* | 6.5µM* | -98* | 2µM* | ? | ?
O=C(NCC1Cc2cccc(-c3cnccn3)c2O1)C1COc2ccccc2O1 (centres undefined) | nt | nt | nt | -12% | 0% | i
CC(C)C1C(=O)N(Cc2cn(CC3CCCCC3)nn2)CCS(=O)(=O)N1Cc1ccc(-c2cccc(CO)c2)cc1 (centres undefined) | nt | ? | -35 | ? | ? | ?
CC1(C(=O)NCc2ccccc2)CCC(=O)N1CCCn1ccnc1 (centres undefined) | nt | nt | -99* | 0% | -9% | i
